Assay results from PubChem BioAssay (Tox21).
Results filed as inconclusive are left out. Where a call stands in place of a potency, no number is given. Activity calls are given as the source filed them. Calls come from the whole dose curve; as a rule, active = well fitted cell-killing curve with a large enough effect in the repeat runs; inconclusive = weak or mixed curves, or effect the other way; inactive = no such curve, though single readings can be large or run the other way.
Potency is the fitted concentration of half-maximal effect.

Test: qHTS assay to identify small molecule antagonists of the glucocorticoid receptor (GR) signaling pathway - cell viability counter screen (AID 720693); note: nearly all actives have a fitted effect of over 55% in size
Conditions: GR-bla HeLa viability, CellTiter-Glo luminescence, 18 h, with 5 nM dexamethasone present; series mostly up to 58.5 µM; viability change, negative = cytotoxic: at the top concentration
Source text: National Center for Advancing Translational Sciences [NCATS]
NIH Chemical Genomics Center [NCGC]
U.S. Environmental Protection Agency [EPA]
National Institutes of Environmental Health Sciences [NIEHS]
National Toxicology Program [NTP]
U.S. Food and Drug Administration [FDA]
The Glucocorticoid receptor (GR) is one of the members of the nuclear receptor family of ligand-dependent transcription factors. GR plays a critical role in carbohydrate, protein and lipid metabolisms and programmed cell death. CellSensor GR-bla HeLa cell line (Invitrogen) contains a beta-lactamase reporter gene under the control of the glucocorticoid response element stably integrated into HeLa cells, a cervical cancer cell line that expresses glucocorticoid receptor. The activation of the reporter gene under culture conditions can be detected by fluorescence intensity. This cell line has been used to screen the Tox21 10K compound library and to identify the compounds that inhibit the GR signaling. The cytotoxicity of the Tox21 compound library against the GR-bla HeLa cell line was tested in parallel by measuring the cell viability using CellTiter-Glo assay in the same wells.
Tox21 Assay Protocol Summary:
The GR-bla HeLa cells were dispensed at 1500 cells/5 ul/well in 1536-well black wall/clear bottom plates using a Multidrop Combi (ThermoFisher Scientific, Waltham, MA) dispenser. After the assay plates were incubated at a 37 C/5% CO2 incubator for 4 hours, 23 nL of compounds dissolved in DMSO, positive controls or DMSO only was transferred to the assay plate by a pintool station (Kalypsys, San Diego, CA), followed by addition of 1 uL of dexamethasone (5 nM, final concentration in the well). The plates were incubated at 37 C for 18 hours. After 1 uL of LiveBLAzerTM B/G FRET substrate was added using a Flying Reagent Dispenser (Aurora Discovery, San Diego, CA), the plates were incubated at room temperature (RT) for 2 hours, and fluorescence intensity was measured by an Envision plate reader (PerkinElmer, Shelton, CT). After measurement of bla assay, 3 ul CellTiter-Glo (Promega, Madison, WI) was added to measure the cytotoxicity and the plates were then incubated at RT for 30 min. The luminescence was measured using a ViewLux (Perkin Elmer) plate reader.
In the case of CCOCCOCCO, the Potency is reported as “inactive”. For CC(=O)C1(C)CC2=C(CCCC2(C)C)CC1C (stereo not given), the Potency was “inactive”. For O=C(OCc1ccccc1)c1ccccc1O, the Potency was “inactive”. In the case of C[Si](C)(C)O[Si](C)(C)C, the Potency is reported as “inactive”. In the case of Cc1c(C(N)=O)cc([N+](=O)[O-])cc1[N+](=O)[O-], the Potency is reported as “inactive”. With CCC(C)CO (stereo not given) the Potency was “inactive”. In the case of COC(=O)C1=C(C)NC(C)=C(C(=O)OCCN(C)Cc2ccccc2)C1c1cccc([N+](=O)[O-])c1 (stereo not given), the “viability change, negative = cytotoxic” value is reported as 1.02% (inactive). In the case of Clc1nc(Cl)c(Cl)c(Cl)c1Cl, the Potency is reported as “inactive”. In the case of COC(=O)CCC(=O)OC, the Potency is reported as “inactive”. With COc1ccc(C(=O)CC(=O)c2ccc(C(C)(C)C)cc2)cc1 the Potency was “inactive”. In the case of C#C[C@]1(O)CC[C@H]2[C@@H]3CCc4cc(OC)ccc4[C@H]3CC[C@@]21C, the Potency is reported as “inactive”. In the case of Cc1cc2nc3c(=O)[nH]c(=O)nc-3n(C[C@H](O)[C@H](O)[C@H](O)CO)c2cc1C, the Potency is reported as “inactive”. For Cc1cccc(N(C)C(=S)Oc2ccc3ccccc3c2)c1, the Potency was “inactive”. With c1ccncc1 the Potency was “inactive”. With CN1C(C(=O)Nc2ccccn2)=C(O)c2ccccc2S1(=O)=O the “viability change, negative = cytotoxic” value was -5.5% [at 78.9 µM] (inactive). For O=Cc1ccccc1O, the Potency was “inactive”. With O=C=Nc1ccc(Cc2ccc(N=C=O)cc2)cc1 the Potency was “inactive”. With CCCCCCCCCC(=O)OC the Potency was “inactive”. In the case of Nc1ccc(S(=O)(=O)Nc2cnc3ccccc3n2)cc1, the Potency is reported as “inactive”. With COc1cc([C@@H]2c3cc4c(cc3[C@H](O)[C@H]3COC(=O)[C@H]23)OCO4)cc(OC)c1OC the Potency was “inactive”. For CC(C)OC(=O)C(C)(C)Oc1ccc(C(=O)c2ccc(Cl)cc2)cc1, the Potency was “inactive”. For CC1=CC2C3CC(C=C3C)C2C1 (stereo not given), the Potency was “inactive”. For c1ccc2c(c1)c1cccc3ccc4cccc2c4c31, the Potency was “inactive”. With COC(C)COC(C)COC(C)CO (stereo not given) the Potency was “inactive”. For Cc1cccc(C(=O)O)c1, the Potency was “inactive”. For CC(C)=CCC/C(C)=C\CO, the Potency was “inactive”. For CCCCOCCOCCO, the Potency was “inactive”. For O=C(Nc1ccc([N+](=O)[O-])cc1Cl)c1cc(Cl)ccc1O, the Potency was 275 nM (active). With Nc1ccc(Cl)cc1Cl the Potency was “inactive”. In the case of C/C=C/C(=O)O, the “viability change, negative = cytotoxic” value is reported as -0.261% (inactive). In the case of COc1ccc(OC)c(C(O)CNC(=O)CN)c1 (stereo not given), the Potency is reported as “inactive”. For COc1ccccc1/C=C/C=O, the Potency was “inactive”. For c1ccc2c(c1)Oc1ccccc1S2, the Potency was “inactive”. With Nc1ccc(Nc2ccccc2)cc1 the Potency was “inactive”. For O=C(c1ccccc1)c1ccccc1O, the Potency was “inactive”. With Cc1ncc[nH]1 the Potency was “inactive”. For O=C(/C=C/C=C/c1ccc2c(c1)OCO2)N1CCCCC1, the Potency was “inactive”. For O=C1c2cccc(O)c2C(=O)c2c(O)cccc21, the Potency was “inactive”. For CN(C)C(=N)N=C(N)N, the Potency was “inactive”. With c1ccc2cc(Nc3ccc(Nc4ccc5ccccc5c4)cc3)ccc2c1 the Potency was “inactive”.
